# Assay results: PubChem BioAssay (NCI)
# The panel holds about 83,000 compounds, 20% with a hit somewhere; the sample as a whole holds those more often.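 Cells were grown in 96-well plates and exposed to the test compound at a single concentration for 48 hours; results are reported as percent growth, with values below 10 considered active.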 Unmarked numbers belong to inactive results. The source made the active and inactive calls.
# Tested on: SF-295 CNS
# Assay: NCI-60 one-dose screen, 48 h (100 = growth as untreated, 0 = no growth, -100 = all killed)
# Details: 10 µM unless noted
row,Compound,growth
1,CCC(C)(C)c1ccc(OCCCCCCN2CCN(c3ccc(C)c(Cl)c3)CC2)cc1,85.7%
2,Cc1ncc(C(=O)Nc2ccc(CN3CCN(C)CC3)c(C(F)(F)F)c2)cc1C#Cc1c(N)ncc2ccccc12,-90.5% (active)
3,COc1ccc2cnc(N)c(C#Cc3cc(C(=O)Nc4ccc(CN5CCN(C)CC5)c(C(F)(F)F)c4)cnc3C)c2c1,78.9%
4,COc1ccc(-c2nc(SCC(C)C)nc(Nc3ccc(C(=O)O)cc3)c2C#N)cc1,75.9%
5,CCCCCCCCCCCCCCCCC(=O)O.CCCCCCCCCCCCCCCCCC(=O)O.CCCCCCCCCCCCCCCCCC(=O)O.CCCCCCCCCCCCCCCCCC(=O)O.CCCCCCCCCCCCCCCCCC(=O)O.CO[CH-]OC12COC1CC(O)C1(C)C(O)C(OC(C)O)C3=C(C)C(OC(=O)C(O)C([NH-])c4ccccc4)CC(O)(C(OC(=O)c4ccccc4)C21)C3(C)C.[Cu+].[Zn].[Zn].[Zn].[Zn].[Zn] (stereo unspecified),16.5%
6,O=C1c2cc([N+](=O)[O-])ccc2-c2cc(Cl)c(NC(=O)C(F)(F)F)cc21,111%
7,CCCNC(=O)Oc1ccc(/C(=C(/C)Cc2ccc(OC)cc2)c2ccc(OCCN3CCCCC3)cc2)cc1,102%
8,CC(=O)CCS(=O)c1ccccc1 (stereo unspecified),97.6%
9,N#CC1=C(N2CCOCC2)NC2c3ccccc3Sc3ccccc3N2C1=N (stereo unspecified),116%
10,CC(C)(C)OC(=O)N1C/C(=C\c2ccccc2)C(=O)/C(=C/c2ccccc2)C1,99.5%
11,N#Cc1ccc(NC2c3ccccc3CC2O)cc1 (stereo unspecified),114%
12,CC([C@H]1CCC2C3CCC4C[C@@H](N)CC[C@]4(C)C3CC[C@@]21C)N(C)C (stereo partly specified),76.6%
13,CCN(CC)c1ccc2nc3ccc(N=Nc4ccc(O)cc4)cc3[n+](-c3ccccc3)c2c1,66.8%
14,CC(C)CSc1nc(-c2ccc(F)cc2)c(C#N)c(N2CCCCC2)n1,92.6%
15,Cc1ccc(C(=O)Nc2ccc(CN3CCN(C)CC3)c(C(F)(F)F)c2)cc1C#Cc1cnc(N)c2ccc(C#N)cc12,61.8%
16,CCCCCN1CCN(C(CC(=O)c2ccccc2)C(=O)c2ccccc2)CC1 (stereo unspecified),105%
17,COc1ccc2cc(C(C)C(=O)Nc3ccc(S(=O)(=O)Nc4cc(C)on4)cc3)ccc2c1 (stereo unspecified),105%
18,CN1CCN(Cc2ccc(NC(=O)c3ccc(C#Cc4c(N)ncc5ccc(F)cc45)cc3)cc2C(F)(F)F)CC1,-56.7% (active)
19,CSC1=Nc2c(c(C)c(-c3ccccc3)n2CCCCl)C2=NC(=O)CN12,43.3%
20,Cc1ncc(C(=O)Nc2ccc(CN3CCN(C)CC3)c(C(F)(F)F)c2)cc1C#Cc1cnc(NC2CC2)c2ncccc12,-91.8% (active)
21,Oc1ccc([S+](c2ccc(O)cc2)c2ccc(O)cc2)cc1,96%
22,Oc1ccc2ccccc2c1/C=N\Nc1ccccn1,-42.7% (active)
23,CCCNC(=O)Oc1ccc(/C(=C(/CC)Cc2ccccc2)c2ccc(OCCN(CC)CC)cc2)cc1,97.8%

# Tested on: SF-539 CNS
# Assay: as above
# Details: 10 µM unless noted
row,Compound,growth
1,Cc1cc(CSc2ccc(Cl)cc2)ccc1N,62.9%
2,CC(=O)C(CO)C(=O)Nc1ccccc1 (stereo unspecified),95.4%
3,Cc1nc2ccccc2c(=O)n1-c1cccc(OCc2cn(-c3cccc(O)c3)nn2)c1,100%
4,CCCCCCCCCCN1CC2CCCCC2C1 (stereo unspecified),85.1%
5,CCCCN(CCC)CCCCCCCCCCN1CCCc2ccccc21,101%
6,C/C=C(/C)C(=O)OC1C=C(CO)C(=O)C(OC(=O)/C(C)=C\C)C1C(C)C (stereo unspecified),-92.1% (active)
7,O=C1C(Cl)=C(Nc2ccc(Nc3ccccc3)c(NC3=C(Cl)C(=O)c4ccccc4C3=O)c2)C(=O)c2ccccc21,42.5%
8,CN1CCN(Cc2ccc(NC(=O)c3cncc(C#Cc4c(N)ncc5ccc(F)cc45)c3)cc2C(F)(F)F)CC1,-68.2% (active)
9,COc1cccc(CNC(=O)c2cccc(C3CC(=O)c4c(cc(OC)c(OC)c4OC)O3)c2)c1 (stereo unspecified),35.4%
10,COC(=O)C1CC(=O)N(C(=O)Nc2ccc(Cl)cc2Cl)C1 (stereo unspecified),99.6%
11,O=C(/C=C\c1ccc(NCc2ccc(C(=O)O)cc2)cc1)CCl,95%
12,CC1(C)NC(=S)NC1=O,111%
13,Cc1ccc(C(=O)Nc2ccc(CN3CCN(C)CC3)c(C(F)(F)F)c2)cc1C#Cc1cncc2ncccc12,-98.2% (active)
14,COc1ccc(-c2nc(N)n(C(=S)Nc3ccccc3)n2)cc1,97.1%
15,O=C(O)c1ccc(-c2nn(-c3ccc(C(=O)O)cc3)cc2CNc2ccc(Br)cc2)cc1,101%
16,CCS(=O)(=O)N[C@@H]1O[C@H](COC(C)=O)C(OC(C)=O)[C@H](OC(C)=O)C1OC(C)=O (stereo partly specified),95.1%
17,CCC(C)(C)c1ccc(OCCCCCCN2CCN(c3ccc(C)c(Cl)c3)CC2)cc1,98.6%
18,Cc1ncc(C(=O)Nc2ccc(CN3CCN(C)CC3)c(C(F)(F)F)c2)cc1C#Cc1c(N)ncc2ccccc12,-98.5% (active)
19,COc1ccc2cnc(N)c(C#Cc3cc(C(=O)Nc4ccc(CN5CCN(C)CC5)c(C(F)(F)F)c4)cnc3C)c2c1,31.3%

row,Compound,growth
1,COc1ccc(-c2nc(SCC(C)C)nc(Nc3ccc(C(=O)O)cc3)c2C#N)cc1,97.1%
2,O=C1c2cc([N+](=O)[O-])ccc2-c2cc(Cl)c(NC(=O)C(F)(F)F)cc21,95.4%
3,CCCNC(=O)Oc1ccc(/C(=C(/C)Cc2ccc(OC)cc2)c2ccc(OCCN3CCCCC3)cc2)cc1,94%
4,CC(=O)CCS(=O)c1ccccc1 (stereo unspecified),113%
5,N#CC1=C(N2CCOCC2)NC2c3ccccc3Sc3ccccc3N2C1=N (stereo unspecified),89.7%
6,CC(C)(C)OC(=O)N1C/C(=C\c2ccccc2)C(=O)/C(=C/c2ccccc2)C1,104%
7,N#Cc1ccc(NC2c3ccccc3CC2O)cc1 (stereo unspecified),102%
8,CC([C@H]1CCC2C3CCC4C[C@@H](N)CC[C@]4(C)C3CC[C@@]21C)N(C)C (stereo partly specified),13.1%
9,CCN(CC)c1ccc2nc3ccc(N=Nc4ccc(O)cc4)cc3[n+](-c3ccccc3)c2c1,89.5%
10,CC(C)CSc1nc(-c2ccc(F)cc2)c(C#N)c(N2CCCCC2)n1,103%
11,Cc1ccc(C(=O)Nc2ccc(CN3CCN(C)CC3)c(C(F)(F)F)c2)cc1C#Cc1cnc(N)c2ccc(C#N)cc12,51.8%
12,CCCCCN1CCN(C(CC(=O)c2ccccc2)C(=O)c2ccccc2)CC1 (stereo unspecified),110%
13,COc1ccc2cc(C(C)C(=O)Nc3ccc(S(=O)(=O)Nc4cc(C)on4)cc3)ccc2c1 (stereo unspecified),97.4%
14,CN1CCN(Cc2ccc(NC(=O)c3ccc(C#Cc4c(N)ncc5ccc(F)cc45)cc3)cc2C(F)(F)F)CC1,-90% (active)
15,CSC1=Nc2c(c(C)c(-c3ccccc3)n2CCCCl)C2=NC(=O)CN12,61.7%
16,Cc1ncc(C(=O)Nc2ccc(CN3CCN(C)CC3)c(C(F)(F)F)c2)cc1C#Cc1cnc(NC2CC2)c2ncccc12,-98.3% (active)
17,Oc1ccc([S+](c2ccc(O)cc2)c2ccc(O)cc2)cc1,98.9%
18,Oc1ccc2ccccc2c1/C=N\Nc1ccccn1,-4.88% (active)
19,CCCNC(=O)Oc1ccc(/C(=C(/CC)Cc2ccccc2)c2ccc(OCCN(CC)CC)cc2)cc1,89.7%
